# Compounds without any hit were thinned out: in the full panel of roughly 83,000, 20% have a hit.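 Percent growth is the endpoint: 0 to 100 indicates growth inhibition (40 means 60% inhibition), 0 means no net growth, and negative values indicate cell death.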 Values without a mark were called inactive. The source made the active and inactive calls. The calls were made as follows: active = growth percent below 10; inactive = the rest.
# Tested on: HL-60(TB) leukemia
# Assay: NCI-60 one-dose screen, 48 h (100 = growth as untreated, 0 = no growth, -100 = all killed)
# Conditions: 10 µM unless noted
row,SMILES,growth
1,COc1cc2c(cc1OCCCCCOc1ccc(-n3c(C)nc4ccccc4c3=O)cc1)N=C[C@@H]1CCCN1C2=O,-33.8% (active)
2,CCOC(=O)c1cnn2c3ccccc3n(S(=O)(=O)c3ccc(OC)cc3)c12,4.77% (active)
3,C[C@@H]1CC[C@H]2[C@@H](C)C(O)O[C@@H]3O[C@]4(C)CC[C@@H]1[C@]32OO4 (stereo not given in full),-24.4% (active)
4,COc1cc2cc3c(nc2cc1OC)CCN3Cc1ccc(NC(=O)c2ccc(Cl)c(C(F)(F)F)c2)cc1,99.5%
5,COc1ccc2nc3cc(Cl)ccc3c(N3CCN(c4ccnc(Nc5ccc(F)cc5)n4)CC3)c2c1,52.5%
6,CC(C)(C)c1ccc(C(=O)Nc2sc3c(c2C#N)CCC(=O)C3)cc1,-1.94% (active)
7,O=S(=O)(NCCCNc1nccc(-c2cn(-c3ccccc3)nc2-c2ccc(Cl)c(O)c2)n1)c1ccccc1,83.4%
8,O=C(N/N=C/c1cc(Cl)ccc1O)c1ccccc1Nc1ccnc(C(F)(F)F)c1,39.3%
9,COc1nc(N)nc2c1ncn2C1OC(CO)CC1O (stereo not given),98.9%
10,COc1ccc([C@@H]2[C@@H](Oc3ccccc3)C(=O)N2c2cc(OC)c(OC)c(OC)c2)cc1F,-53.9% (active)
11,Nc1ccc(F)c(Cl)c1F,95.6%
12,O=C(NC(CSSCC(NC(=O)OCc1ccccc1)C(=O)O)C(=O)O)OCc1ccccc1 (stereo not given),14.3%
13,C=C(C)[C@@H]1CC[C@]2(C(=O)OCCOCCOCC[P+](c3ccccc3)(c3ccccc3)c3ccccc3)CC[C@]3(C)[C@H](CC[C@@H]4[C@@]5(C)CC[C@H](OC(=O)C(Cl)Cl)C(C)(C)[C@@H]5CC[C@]43C)[C@@H]12,-47.8% (active)
14,O=C(Nc1cccc([N+](=O)[O-])c1)c1ccc(Cl)c(Cl)c1,87.8%
15,CC1(C)[C@@H](NOCCCN)CC[C@]2(C)[C@H]3C(=O)C=C4[C@@H]5C[C@](C)(C(=O)O)CC[C@]5(C)CC[C@@]4(C)[C@]3(C)CC[C@@H]12,-31.3% [100 µM] (active)
16,Cn1cc(-c2csc(-c3c[nH]c4ccc(F)cc34)n2)c2cccnc21,24.5%
17,Nc1c(C(=O)Nc2ccccc2)sc2nc3c(cc12)CN(Cc1ccccc1)CC3,83%
18,Cc1ccc(-c2csc(/N=C3\C(=O)Nc4ccccc43)n2)cc1,-48% (active)
19,CCn1c2ccc(O)cc2c2c(C)c3c[n+](C(C)C)ccc3c(C)c21,70.3%
20,COc1cc(OC)c2cc(C(=O)O)c(=O)oc2c1,66%

row,SMILES,growth
1,CN1CCN(C(=O)[C@@]2(C)CC[C@]3(C)CC[C@]4(C)C(=CC[C@@H]5[C@@]6(C)CC[C@H](OC(=O)c7cccnc7)C(C)(C)[C@@H]6CC[C@]54C)[C@@H]3C2)CC1,-49.1% (active)
2,CC(C)CCC[C@@H](C)[C@H]1CC[C@H]2[C@@H]3CC[C@H]4C/C(=N/O)CC[C@]4(C)[C@H]3CC[C@]12C,104%
3,O=C(Oc1ccccc1[N+](=O)[O-])C1CCCN1C(=O)OCc1ccccc1 (stereo not given),58.9%
4,COc1ccc(/C(C)=N/NC(=O)CSc2nc3ccccc3c(=O)n2CCc2ccc(S(N)(=O)=O)cc2)cc1,76.7%
5,N=C(N)c1ccc(-c2ccc(-c3ccc(Cl)c(Cl)c3)s2)nc1,-43.9% (active)
6,CC(=O)[C@@H]1CC[C@]2(C(=O)n3ccnc3)CC[C@]3(C)[C@H](CC[C@@H]4[C@@]5(C)Cc6c([nH]c7ccccc67)C(C)(C)[C@@H]5CC[C@]43C)[C@@H]12,90.9%
7,c1ccc(C2CCCCC2)c(OCCCCCN2CCNCC2)c1,28.2%
8,Cc1cc(Nc2nc(N3CCNCC3)nc3ccccc23)n[nH]1,106%
9,CCN(CCNc1ccc(C)c2sc3cc(Cl)ccc3c(=O)c12)CC(C)(C)O,81.4%
10,COc1ccc(-c2cc(-c3ccc(Nc4nc(Nc5ccc(Cl)cc5)nc(Nc5ccc(Cl)cc5)n4)cc3)no2)cc1,-43.5% (active)
11,N#Cc1ccc(O)c(C2=NCC(c3ccccc3)O2)c1 (stereo not given),14.5%
12,COc1cc(/C=C2\CN(C(=O)CCN3CCC(=NO)CC3)C/C(=C\c3cc(OC)c(OC)c(OC)c3)C2=O)cc(OC)c1OC,-27.9% (active)
13,CC/C=C\C=C/C(=O)N/C=C/CC1Cc2cccc(O)c2C(=O)O1 (stereo not given),17.4%
14,COc1cccc(C2=NN3C(C2)c2ccccc2OC3c2ccc(/C=C3\SC(=O)NC3=O)cc2)c1 (stereo not given),100%
15,O=C1CCn2c1c(O)c1ccccc1c2=O,110%
16,COc1cc(N)ccc1Nc1c2ccccc2nc2ccccc12,48.2%
17,COc1c(O)c(O)cc2c3c(oc12)CC(c1ccc2c(c1)OCO2)CC3=O (stereo not given),61.1%
18,COc1ccc(-c2nc(SCC(C)C)nc(Nc3ccc(C(=O)O)cc3)c2C#N)cc1,99.7%
19,COc1ncc(-c2ccc3ncnc(Nc4cccc(Cl)c4)c3c2)cc1N(S(C)(=O)=O)S(C)(=O)=O,49.7%
20,COc1cc2c(=O)n(CCCN(C)C)c3c4cc[nH]c4ncc3c2cc1OC,75.3%

# Reference: PubChem BioAssay (NCI)
